Laboratory results: PubChem BioAssay AID686964 (The Scripps Research Institute Molecular Screening Center, 2013)
The whole screen tested about 370,000 compounds, of which about 1,100 (0.3%) were called active. No stated cut-off is given here; in the data, active means inhibition above about 13%; inactive means the rest. This excerpt belongs to a sample that is enriched for actives.

target: Methyl-CpG-binding domain protein 2 (Homo sapiens) (UniProt Q9UBB5); test: inhibitors of MBD2 binding to methylated DNA, primary screen, biochemical, TR-FRET, DNA-binding domain, human (AID 686964); settings: MBD2 binding to methylated oligonucleotide, at 4.4 µM, stronger effect = higher value
Sequence (Q9UBB5 whole entry, looked up, the tested form may be a part): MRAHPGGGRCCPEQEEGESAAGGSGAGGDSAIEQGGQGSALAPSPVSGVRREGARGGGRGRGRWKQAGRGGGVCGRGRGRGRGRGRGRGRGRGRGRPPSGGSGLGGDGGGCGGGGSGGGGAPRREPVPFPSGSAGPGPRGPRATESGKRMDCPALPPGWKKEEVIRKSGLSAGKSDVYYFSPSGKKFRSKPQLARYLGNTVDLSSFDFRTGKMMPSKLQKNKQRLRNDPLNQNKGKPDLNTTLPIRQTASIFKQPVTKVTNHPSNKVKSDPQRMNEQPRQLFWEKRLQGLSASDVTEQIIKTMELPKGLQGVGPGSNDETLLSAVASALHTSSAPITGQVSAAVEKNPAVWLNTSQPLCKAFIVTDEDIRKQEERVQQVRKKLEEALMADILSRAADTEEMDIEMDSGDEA

SMILES	inhibition
O=C(Cc1ccc(Br)cc1)NCCN1CCOCC1	-0.23% (inactive)
Cn1cnnc1Sc1ccc(CN2CCN(C3CCCC3)C(CCO)C2)o1 (stereo not given)	-4.49% (inactive)
COc1ccc2c(CC(=O)NNC(=O)c3ccccc3F)coc2c1	-1.98% (inactive)
O=C(c1n[nH]c2c1CCC2)N1CCCC(Nc2cccc(F)c2)C1 (stereo not given)	14.7% (active)
CC(C)CC(CC(C)C)=NNC(=O)c1ccc(CSc2nncn2C)cc1	-5.89% (inactive)
O=C(NCc1cccs1)C1CCN(S(=O)(=O)c2ccccc2[N+](=O)[O-])CC1	0.44% (inactive)
Cc1ccc(O)c(NC(=O)c2cc(-c3ccco3)on2)c1	-2.88% (inactive)
COC(=O)C1=C(C)N(Cc2ccccc2C(F)(F)F)C(=NCc2ccc(C(F)(F)F)cc2)NC1c1ccc(F)cc1 (stereo not given)	2.2% (inactive)
O=C(c1ccc(F)cc1)c1c[nH]c(C(=O)NCc2cccnc2)c1	4.31% (inactive)
O=C(CSc1nnc(COc2ccccc2)n1-c1ccc(Cl)cc1)Nc1ccc2c(c1)OCO2	3.27% (inactive)
Nc1ncnc2c1ncn2[C@@H]1O[C@H](C(=O)N[C@@H](CCc2ccccc2)C(=O)N2CCCN(Cc3cccs3)CC2)[C@@H](O)[C@H]1O	1.63% (inactive)
CC(OC(=O)c1ccc(S(=O)(=O)N2CCOCC2)cc1)c1ccccc1 (stereo not given)	5.42% (inactive)
COc1nc(Oc2ccc(=O)n(C)n2)nc(N(C)C)n1	-3.73% (inactive)
COc1nc(N(C)C)nc(N2CC(=O)N(CCNS(=O)(=O)c3ccc(C)cc3)C2=N)n1	15.6% (active)
CCCn1c(SCC(=O)Nc2c(C)cccc2C)nnc1C(C)C	6.66% (inactive)
CCOc1ccc(NC(=O)c2cc(C)nc3ccccc23)cc1	16.2% (active)
C=CCN(Cc1ccc2c(c1)OCO2)C(C#CC1CC1)C(C)(C)C (stereo not given)	3.04% (inactive)
CN(C)CCNC(=O)c1ccc(Cl)c2cc3ccccc3nc12	51.2% (active)
CCN(Cc1ccncc1)C(=O)c1cccc(S(=O)(=O)N2CCOCC2)c1	0.65% (inactive)
COC(=O)c1cccc(NS(C)(=O)=O)c1	-3.55% (inactive)
O=S(=O)(c1ccccc1)N1CCC(c2ccccc2)CC1	0.43% (inactive)
CCN(CC)CCOc1ccc2c(c1)C(=NNC(=O)c1ccccn1)c1cc(OCCN(CC)CC)ccc1-2	109% (active)
Cc1ccc(-c2nc3c(Cl)cc(C(F)(F)F)cn3c2Cc2cccc(Cl)c2)cc1	-2.87% (inactive)
O=S1(=O)c2ccc(Br)cc2OC[C@H](Cc2ccccc2)N1Cc1cn(Cc2ccccc2)nn1	9.67% (inactive)
Cc1cc(C(=O)OCC(=O)Nc2nccs2)c2ccccc2n1	8.33% (inactive)
